Measured values: the supplement of paper PMC3334620
Over roughly 33,000 sequences, “E-score (-0.5 to 0.5)” has its median near -0.012; the highest 2% begin near 0.29. The sample as a whole holds a higher share of the highest values than the screen did.

These sequences were tested against T1, Ybr033w (UniProt P38073) (assay: PBM E-score (8-mer binding enrichment) (E-score (-0.5 to 0.5)); higher = stronger / more preferred TF binding). Settings: protein concentration: 200 nM; construct: GST-full length.
T1 sequence: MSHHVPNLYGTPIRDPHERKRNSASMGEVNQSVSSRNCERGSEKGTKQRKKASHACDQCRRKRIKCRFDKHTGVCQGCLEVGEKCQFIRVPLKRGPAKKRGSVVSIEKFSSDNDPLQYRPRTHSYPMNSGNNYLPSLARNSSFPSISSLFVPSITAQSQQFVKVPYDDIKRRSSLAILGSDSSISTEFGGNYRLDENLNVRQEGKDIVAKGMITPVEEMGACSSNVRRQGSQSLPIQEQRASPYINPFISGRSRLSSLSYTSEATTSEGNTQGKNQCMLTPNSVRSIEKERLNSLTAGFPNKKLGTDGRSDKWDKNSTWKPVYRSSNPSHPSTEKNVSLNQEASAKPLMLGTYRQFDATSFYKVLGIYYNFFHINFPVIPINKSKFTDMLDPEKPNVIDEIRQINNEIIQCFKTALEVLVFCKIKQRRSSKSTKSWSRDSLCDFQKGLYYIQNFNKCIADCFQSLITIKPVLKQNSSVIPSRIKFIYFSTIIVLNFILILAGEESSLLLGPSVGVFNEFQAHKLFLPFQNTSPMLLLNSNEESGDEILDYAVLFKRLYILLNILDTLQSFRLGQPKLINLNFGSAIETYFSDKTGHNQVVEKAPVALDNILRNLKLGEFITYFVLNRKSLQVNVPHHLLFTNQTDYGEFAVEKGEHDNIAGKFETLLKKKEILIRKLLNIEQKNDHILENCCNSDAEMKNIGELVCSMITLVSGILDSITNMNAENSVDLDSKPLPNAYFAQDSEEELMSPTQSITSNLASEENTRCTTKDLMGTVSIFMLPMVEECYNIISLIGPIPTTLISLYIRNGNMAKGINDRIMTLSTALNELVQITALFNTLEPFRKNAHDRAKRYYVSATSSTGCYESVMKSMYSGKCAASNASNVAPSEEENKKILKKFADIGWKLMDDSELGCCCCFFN
In short: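 Each ungapped eight-base word and its reverse complement, pooled, received an E-score from the Universal PBM Analysis Suite. Underlying scans, normalised with masliner, recorded fluorescent anti-GST bound to GST-tagged yeast transcription factors. These were applied at about 100-200 nM to universal all-10-mer Agilent arrays double-stranded by primer extension.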

| Sequence | PBM E-score |
| --- | --- |
| AAGCAACC | 0.0073 |
| GTCGTTTA | 0.0819 |
| AAAGATTA | 0.203 |
| AGGAAAAC | 0.12 |
| CAGCCTAG | 0.0256 |
| AAATTTAC | 0.263 |
| AAGTATAG | 0.12 |
| AAAGCTCT | -0.262 |
| ACGGAATC | 0.113 |
| CCATCTGA | 0.0862 |
| CAATGAGG | -0.14 |
| AAGAAGAT | 0.205 |
| ATAAATTC | 0.308 |
| AGTATACA | 0.185 |
| ACTTAGCA | 0.00122 |
| TACTAATA | 0.185 |
| CCACTTAC | 0.0573 |
| GCATCACA | 0.215 |
| AGAATAAG | 0.14 |
| AAGTTAAT | 0.315 |
| AAGTTATG | 0.206 |
| AATCTGGG | 0.00147 |
| AACGCTTG | -0.194 |
| GGGATCAA | 0.242 |

| Sequence | PBM E-score |
| --- | --- |
| AAATTTTA | 0.171 |
| AATAATCC | 0.439 |
| ACGAATAT | 0.295 |
| ATCTATTA | 0.327 |
| TCACTGGA | 0.00252 |
| AATAATAC | 0.245 |
| ATACAAAT | 0.252 |
| CACACTAA | 0.299 |
| CACTACTA | 0.094 |
| CATAAATC | 0.146 |
| AAGGGGCT | -0.163 |
| GATGTTCC | 0.412 |
| CAATATAG | 0.115 |
| TAAAATAA | 0.261 |
| TATATTAA | 0.324 |
| ATATATCC | 0.372 |
| GTTAAGGA | 0.121 |
| ATTCATCA | 0.171 |
| GTCTATCA | 0.0657 |
| CTAAATGC | 0.0943 |
| CATAGGAA | 0.0524 |
| AGAACAAG | 0.212 |
| TCGTTGAA | 0.122 |
| ATTTAATG | 0.244 |

| Sequence | PBM E-score |
| --- | --- |
| TAGACAAA | 0.0827 |
| CAGTTGAA | 0.00266 |
| GTGGATAA | 0.169 |
| AGATAATG | 0.181 |
| AAAAGTTA | 0.288 |
| TCTTGAAA | 0.319 |
| AGGATAAT | 0.36 |
| TTAAACAA | 0.226 |
| ACGACTCC | 0.0443 |
| TCAGAAAA | 0.0198 |
| GGATGAAC | 0.292 |
| CGGGTGCC | -0.151 |
| AAATGATT | 0.273 |
| ATAATTCC | 0.348 |
| AATCCAAG | 0.228 |
| AAATGTTG | -0.0479 |
| AGAAAAAT | 0.269 |
| CACGGTTC | -0.265 |
| GAACAATA | 0.412 |
| ATCCGGAG | 0.143 |
| TAGTTGAA | 0.307 |
| AAAAAGTA | 0.283 |
| ACAACCAG | 0.102 |
| AATATTTC | 0.34 |

| Sequence | PBM E-score |
| --- | --- |
| ACATACAT | 0.226 |
| ACAGAAGA | 0.0639 |
| CGGGAATA | 0.246 |
| CAATGAAC | 0.00305 |
| ACTATTCG | 0.177 |
| CCTCTGCG | -0.252 |
| CCAGAAAG | 0.171 |
| AATTAAAT | 0.276 |
| GGGGCCAA | -0.123 |
| ATTGTGGA | 0.153 |
| CAACAATC | 0.256 |
| ACAACTGT | 0.106 |
| AAGGATTG | 0.126 |
| AACAAACA | 0.193 |
| TCATATAA | 0.179 |
| AGGAAGAG | -0.0292 |
| CTTTATTC | 0.192 |
| AAAAAAAG | 0.273 |
| AGAACAGG | -0.125 |
| ACAGCCTG | -0.0521 |
| GATACCAC | 0.066 |
| GCTGCTAC | -0.175 |
| CATCAAAA | 0.108 |
| AAATATGC | 0.237 |

| Sequence | PBM E-score |
| --- | --- |
| CCTAGCCG | -0.157 |
| CTACATAA | 0.0125 |
| ACTGCGAA | -0.0623 |
| CTTAACAC | 0.112 |
| ATAATACG | 0.187 |
| AACTATAG | 0.104 |
| GAAATCCA | 0.108 |
| GTTCCTAA | 0.125 |
| AGATTCTG | -0.0373 |
| CCTGCCCG | -0.354 |
| AATAGTGT | 0.289 |
| ATCCATGA | -0.0662 |
| CATAACTC | 0.0871 |
| AACAATCC | 0.338 |
| GTTCGAGA | -0.0752 |
| AAATTCAG | 0.204 |
| CTAGCGAG | -0.177 |
| ATGGAATA | 0.316 |
| AGATAATC | 0.306 |
| ATATAATA | 0.34 |
| TCAAATAA | 0.202 |
| ACCAATCC | -0.0137 |
| ACAGCCCG | -0.175 |
| AAGATCCG | -0.0767 |
